# From PubChem BioAssay AID2796 (The Scripps Research Institute Molecular Screening Center, 2010)
# About 8,000 (2.5%) of roughly 320,000 compounds were called active. The sample holds actives, similar compounds and a random draw of the others, so the mix is not that of the screen. Rule as the data show it: active = activation above about 47%; inactive = the rest.
# Molecular target: Aryl hydrocarbon receptor (Homo sapiens) (UniProt P35869)
# Test: AHR activators, primary screen, cell-based, luminescence, luciferase reporter, human (AID 2796);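 also: 0% = vehicle wells and 100% = reference agonist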
# Conditions: AHR-responsive luciferase reporter cells, at 5 µM, hits give high values
# Aryl hydrocarbon receptor (Homo sapiens), sequence (P35869 whole entry, looked up): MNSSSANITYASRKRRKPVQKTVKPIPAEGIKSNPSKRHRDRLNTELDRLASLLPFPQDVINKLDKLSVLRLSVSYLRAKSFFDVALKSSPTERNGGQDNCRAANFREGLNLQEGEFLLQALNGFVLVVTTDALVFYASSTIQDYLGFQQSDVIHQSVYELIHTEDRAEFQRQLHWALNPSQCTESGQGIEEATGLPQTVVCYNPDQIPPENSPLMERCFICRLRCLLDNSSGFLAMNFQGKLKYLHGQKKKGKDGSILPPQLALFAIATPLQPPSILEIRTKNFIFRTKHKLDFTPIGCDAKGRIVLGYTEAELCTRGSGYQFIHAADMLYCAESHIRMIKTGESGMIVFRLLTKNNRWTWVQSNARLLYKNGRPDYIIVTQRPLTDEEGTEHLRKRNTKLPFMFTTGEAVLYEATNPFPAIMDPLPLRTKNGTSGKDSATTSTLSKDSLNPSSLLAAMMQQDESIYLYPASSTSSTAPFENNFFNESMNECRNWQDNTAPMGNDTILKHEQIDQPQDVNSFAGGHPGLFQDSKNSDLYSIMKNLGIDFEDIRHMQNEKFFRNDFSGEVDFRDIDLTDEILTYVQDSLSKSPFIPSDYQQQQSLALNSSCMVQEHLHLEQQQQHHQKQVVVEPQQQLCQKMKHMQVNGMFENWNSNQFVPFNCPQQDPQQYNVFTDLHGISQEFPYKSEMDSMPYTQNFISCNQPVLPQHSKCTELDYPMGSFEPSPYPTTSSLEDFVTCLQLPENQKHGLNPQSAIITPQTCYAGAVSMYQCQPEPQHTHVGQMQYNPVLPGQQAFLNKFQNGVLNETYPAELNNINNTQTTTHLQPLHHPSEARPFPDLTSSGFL
row,SMILES,activation
1,CCc1nn(CCCC(=O)Nc2ccc(C)c(C)c2)c(=O)c2cc3occc3n12,4.33% (inactive)
2,CCC(=O)Nc1nc2ccccc2n1Cc1ccccc1C,2.17% (inactive)
3,COc1ccc2nc(NC(=O)[C@@H]3CCCN3C(=O)c3cccs3)sc2c1,23.1% (inactive)
4,COc1ccccc1CCNS(=O)(=O)c1cc2c3c(c1)C(C)C(=O)N3CCC2 (centres undefined),4.39% (inactive)
5,O=C1COc2ccc(C(=O)COC(=O)c3ccccc3Cl)cc2N1,-0.97% (inactive)
6,COCCN1CCn2c(nc3cc(NS(C)(=O)=O)ccc32)C1,4.78% (inactive)
7,CCOC(=O)C1CCN(S(=O)(=O)c2ccc3c(c2)N(C)C(=O)CC(=O)N3C)CC1,-0.75% (inactive)
8,CCN1/C(=C\c2ccc3ccccc3[n+]2CC)Sc2cc(C)ccc21,-7.56% (inactive)
9,COc1ccc(C(=O)Nc2cccc(S(C)(=O)=O)c2)cc1,67.2% (active)
10,COc1ccc2oc(N)c(C=O)c(=O)c2c1,-1.38% (inactive)
11,O=C(Oc1c(-c2ccco2)oc2ccccc2c1=O)c1cccnc1,2.09% (inactive)
12,Cc1ccc(-n2nc(C)c(/C=N/NC(=O)c3cccs3)c2Cl)cc1,11.5% (inactive)
13,CCOc1cc(/C=N/NC(=O)c2cc(-c3ccccc3)nc3ccccc23)ccc1O,16.1% (inactive)
14,O=C(CC1C(=O)NCCN1Cc1ccc(-c2ccccc2)cc1)NCc1ccncc1 (centres undefined),0.69% (inactive)
15,CSc1ncccc1C(=O)Nc1ccc2c(c1)OCO2,32.3% (inactive)
16,CCc1cccc(C)c1NC(=O)COC(=O)CNC(=O)c1cccs1,2.33% (inactive)
17,COc1ccc(C(=O)NC(=S)N2CCNC(=O)C2CC(=O)OC(C)C)cc1 (centres undefined),5.47% (inactive)
18,Cc1ccc2c(CC(=O)NCc3cccs3)coc2c1,8.24% (inactive)
19,CCc1cc2c(=O)c(-c3ccon3)c(N)oc2cc1OC,59.6% (active)
20,Cc1cccc(Nc2nc(NCCO)nc(N3CCCC3)n2)c1,19.5% (inactive)
21,Cc1ccc(C(=O)OC2=CC(=O)CC(C)(C)C2)cc1,3.37% (inactive)
22,Cn1c(=O)c2c(SCC(=O)N3CCOCC3)nc(C3CC3)nc2n(C)c1=O,7.71% (inactive)
23,CC(=O)Nc1ccc(NC(=O)CSc2nnc(COc3ccccc3C)n2CC2CCCO2)cc1 (centres undefined),1.11% (inactive)
24,Brc1cnc2ccccc2c1N1CCCCC1,-3.31% (inactive)
25,CCOc1ccc(C2c3[nH]c4ccccc4c3CCN2Cc2cn(CC)nc2C)cc1 (centres undefined),58.7% (active)

row,SMILES,activation
1,c1c2c(cc3sc(N4CCCCC4)nc13)OCCO2,-13.2% (inactive)
2,O=C(Nc1cc(C(F)(F)F)ccc1Cl)C(=O)N1CCCCC1,4.43% (inactive)
3,c1ccc(-c2cc(-c3ccccc3)[nH]n2)cc1,65.1% (active)
4,Cc1cc(Nc2ccc(Cl)cc2)nc(N2CCOCC2)n1,69.5% (active)
5,O=C(NCCNc1ccc([N+](=O)[O-])cc1Cl)c1ccccc1F,-0.69% (inactive)
6,O=C(Nc1ccc2oc(-c3ccc4ccccc4c3)nc2c1)c1cccs1,33.5% (inactive)
7,CCN(CC)C(=O)C(=O)Nc1cccc(Br)c1,4.98% (inactive)
8,CCOc1ccc(/C=C(/NC(=O)c2ccccc2)C(=O)NCCC(=O)O)cc1,3.46% (inactive)
9,COc1cc2nc(Cl)nc(NCCO)c2cc1OC,-0.57% (inactive)
10,CNC(=O)c1c(NC(NC(=O)c2ccco2)C(=O)c2ccc(Cl)cc2)sc2c1CCCC2 (centres undefined),1.8% (inactive)
11,O=C(N/N=C/c1ccc2c(c1)OCO2)C(=O)N1CCCC1,38.1% (inactive)
12,COc1cccc2sc3cc(NCC[C@@H]4CCCN4C)ccc3c(=O)c12,72.2% (active)
13,COC(=O)c1[nH]c2ccc(Br)cc2c1NC(=O)Oc1ccccc1,48.5% (active)
14,CCC(=O)/C(=C(/O)c1ccccc1)c1nc2ccccc2[nH]1,64.6% (active)
15,Cc1cc(=O)oc2ccc(OCC(=O)O)cc12,-5.16% (inactive)
16,Cc1ccc(C(=O)Nc2ccccc2-c2ccccc2)cc1S(=O)(=O)Nc1ccccc1,2.25% (inactive)
17,C=CCNC(=S)NNC(=O)c1cc(Cl)ccc1OC,52.7% (active)
18,CCN(C(=O)Cc1nc(N)n[nH]1)C1(C(=O)Nc2ccccc2)CCCCC1,1.44% (inactive)
19,CCn1c(CSc2ncccn2)nnc1SCC(=O)N1c2ccccc2CC1C (centres undefined),-1.92% (inactive)
20,COc1cccc(NC(=O)CSc2nnc(-c3cccnc3)o2)c1,29.8% (inactive)
21,COc1ccc(CCc2nc(-c3cccs3)no2)cc1,1.87% (inactive)
22,CC(=O)Nc1ccc(-c2nc3ccccc3o2)cc1,80.5% (active)
23,Cc1cccc(NC(=O)N(Cc2cc3cc(C)cc(C)c3[nH]c2=O)CC2COCCO2)c1 (centres undefined),59.6% (active)
24,CC(C)c1ccc(NC(=S)NC2CC3C=CC2C3)cc1 (centres undefined),7.48% (inactive)
25,Cc1sc(NC(=O)c2ccc3ncsc3c2)c(C(N)=O)c1C,5.88% (inactive)

row,SMILES,activation
1,CCN1C(=O)/C(=C2\SC(N3CCCCC3)=NC2=O)c2ccccc21,22.2% (inactive)
2,N#Cc1cc([N+](=O)[O-])ccc1NC(=O)COC(=O)c1cnccn1,10.8% (inactive)
3,CCCn1c(=O)c(C(=O)Nc2cc(C)ccn2)c(O)c2ccccc21,7.05% (inactive)
4,S=c1[nH]nc(-c2cc(-c3ccccc3)n[nH]2)n1/N=C/c1c2ccccc2cc2ccccc12,63.2% (active)
5,CCOc1ccc(NC(=O)Nc2cc(C)ccc2OC)cc1,-5.37% (inactive)
6,O=C(Nc1cccc([N+](=O)[O-])c1)c1ccc2c(c1)OCO2,14.3% (inactive)
7,CCC(=O)Nc1sc(C(=O)Nc2ccccc2)c(C)c1C(=O)OC,-2.8% (inactive)
8,CCCCC(CC)CNCc1cccn1CCN1CCOCC1 (centres undefined),1.27% (inactive)
9,COc1ccc(NCCc2ccccn2)cc1,4.86% (inactive)
10,CN(C)S(=O)(=O)c1ccc(NC(=O)COC(=O)c2n[nH]c3ccccc23)cc1,6.56% (inactive)
11,COc1ccc(Nc2nc(N)nc(CSC(=S)N3CCC(C)CC3)n2)cc1,25.5% (inactive)
12,C/C(=N\NC(=S)Nc1ccc(C)cc1)c1cc2ccccc2o1,70.2% (active)
13,COc1ccc2c(c1)CCC/C2=N\OC(=O)c1ccccc1F,2.52% (inactive)
14,O=C(Nc1ccc2c(c1)OCCO2)C1CCCN(c2ncccn2)C1 (centres undefined),20.4% (inactive)
15,O=C(Nn1c(-c2ccc(Cl)cc2)nc2ccccc2c1=O)c1cccnc1Cl,104% (active)
16,C=CCNc1nc(Nc2ccc(Cl)cc2)nc(OC)n1,52.8% (active)
17,COc1ccc(S(=O)(=O)N2CCC(C(=O)NCc3ccco3)CC2)cc1C,0.76% (inactive)
18,CC1Cc2ccccc2N1C(=O)CSc1nnc(C2CC2)n1C (centres undefined),93% (active)
19,O=C(CSc1n[nH]c(-c2cccnc2)n1)Nc1ccnc2ccccc12,8.3% (inactive)
20,C=CCN(c1ccccc1C(=O)NCC(=O)OCC)S(=O)(=O)c1ccc(C)cc1,-1.83% (inactive)
21,O=C(Nc1cccc2cccnc12)c1cccc(Cl)c1,59.2% (active)
22,Cc1ccc(C)c(S(=O)(=O)N2CCCOC2CNC(=O)C(=O)NC2CCCCC2)c1 (centres undefined),2.26% (inactive)
23,O=C(CNC(=O)Cc1ccccc1)NCC(=O)OCC(=O)c1ccccc1Cl,22.1% (inactive)
24,COc1cc(NC(=O)Nc2ccc(C)cc2)cc([N+](=O)[O-])c1,61.8% (active)
25,O=C(CN1C(=O)NC2(CCCCCCC2)C1=O)NCc1ccc(F)cc1,2.09% (inactive)

row,SMILES,activation
1,S=C1NC(c2ccccc2)=NCN1c1ccc(Br)cc1,1.57% (inactive)
2,Cc1cc(C)cc(NC(=S)NCc2ccc(F)cc2)c1,4.28% (inactive)
3,COc1ccc(Nc2nnc(C)c3ccccc23)cc1,102% (active)
4,Clc1ccc(-c2csc(-c3ccncc3)n2)cc1,63.4% (active)
5,COCCCNc1nc2c(-c3cccc(C(F)(F)F)c3)nnn2c2ccccc12,29% (inactive)
6,FC(F)(F)c1ccc(-n2cn[nH]c2=S)cc1,-2.71% (inactive)
7,O=C(CCc1nc(-c2ccccc2)no1)Nc1cccc(C(=O)NC2CC2)c1,0.82% (inactive)
8,Cc1cc(NC(=O)CSc2nnc(-c3ccco3)n2N)no1,1.53% (inactive)
9,CCOC(=O)c1cccc(NC(=O)C2CCN(c3ncnc4c3nc3n4CCCCC3)CC2)c1,2.44% (inactive)
10,Cc1ccc(S(=O)(=O)NCC(=O)N(CC(=O)NC(C)(C)C)Cc2cccs2)cc1,3.31% (inactive)
11,CC(C)n1ncc2c(C(=O)NCc3ccccc3CN(C)C)cc(C3CC3)nc21,2.81% (inactive)
12,CCOC(=O)C1CCN(S(=O)(=O)c2c(C)noc2C)CC1,-0.3% (inactive)
13,C[C@@H]1CN([C@H](C)CO)C(=O)c2cc(NC(=O)NC3CCCCC3)ccc2O[C@H]1CN(C)S(C)(=O)=O,-0.98% (inactive)
14,CSc1ncccc1C(=O)Nc1ccc(C)cn1,-0.65% (inactive)
15,CC(Sc1nnc(COc2ccccc2)n1-c1ccccc1)C(=O)O (centres undefined),-2.4% (inactive)
16,COC(=O)c1ccc(C(=O)NC2CC(C)(C)Cc3c2cnn3-c2ccc(F)cc2)nc1 (centres undefined),-1.69% (inactive)
17,Cc1nc(SCC(=O)N2CCc3ccccc3C2)c2c(C)c(C)sc2n1,3.83% (inactive)
18,COc1ccccc1Nc1ncnc2c1oc1ccccc12,86.1% (active)
19,COc1ccc2[nH]c(=O)c(CN(CC3CCCO3)C(=O)Nc3ccccc3)cc2c1 (centres undefined),0.61% (inactive)
20,COC(=O)c1ccc(NC(=O)c2cc(Cl)ccc2OC)cc1,2.68% (inactive)
21,O=C(C[n+]1cc(Br)cc2ccccc21)c1ccc(F)cc1,58.6% (active)
22,CCOc1ccc2[nH]c(C(=O)N/N=C/c3cccc(OC)c3OC)cc2c1,33% (inactive)
23,Cn1ccc(=Nc2ccc(NC(=O)c3ccc(N=c4ccn(C)c5ccc([N+](=O)[O-])cc45)cc3)cc2)cc1,2.76% (inactive)
24,COc1ccc(CCNC(=O)c2nnc(CS(=O)(=O)c3ccccc3)o2)cc1OC,-2.96% (inactive)
